# tim10-1 inh: inhibits growth of tim10-1 mutant yeast. AID 463190. inhibition, % at 20 µM. 330,000 tested, 2.2% active. S. cerevisiae tim10-1 ts strain growth, BacTiter-Glo, 24 h;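 active means inhibition of at least 40%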;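 further: mutant grown at 25 °C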
# NALP3 yeast inh: NALP3 inhibition in yeast | Yeast reconstituted NLRP3/ASC/caspase-1, beta-gal luminescence, 24 h | AID 2825 | inhibition, % at 10 µM | 330,000 tested, 0.39% active;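 active means inhibition of 50% or more; inactive means inhibition below 50%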
# TIM10 inh: growth inhibitors of TIM10 yeast strain | S. cerevisiae TIM10 strain growth, BacTiter-Glo luminescence, 24 h | inhibition, % at 10 µM | 330,000 tested, 1.4% active;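 active means inhibition of 40% or more at the single tested concentration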;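 further: wild-type TIM10 isogenic control strain grown at permissive 25 °C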
# NALP1 yeast inh: inhibitors of NALP1 inflammasome in yeast. S. cerevisiae NALP1/ASC/caspase-1 growth, X-gal OD620, 72 h. inhibition, % at 10 µM. 280,000 tested, 0.61% active; in the data active means inhibition mostly above about 24%, no sharp cut-off; inactive means mostly below about 32%
# tim23-1 inh: tim23-1 yeast growth inhibition; AID 463212; S. cerevisiae tim23-1 growth, BacTiter-Glo luminescence, 24 h; 330,000 tested, 1.3% active; inhibition, % at 20 µM;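 active means growth inhibition of the mutant yeast at or above 50%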;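 further: temperature-sensitive mutant grown at 25 °C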
# TIM10 conf: confirmation of TIM10 yeast growth inhibitors; inhibition, % at 10 µM; shares compounds with TIM10 inh; 4,600 tested, 63% active; AID 463215; S. cerevisiae tim10 strain growth, BacTiter-Glo luminescence, 24 h;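 active means inhibition of yeast growth at or above a set limit in either of two replicates at 10 µM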; further: this counterscreen used the strain with wild-type TIM10
# Hits are given with their value; 0 = inactive; - = no result given. In the library only some 4% were active in any assay of this set; here they are far more common.
SMILES,tim10-1 inh,NALP3 yeast inh,TIM10 inh,NALP1 yeast inh,tim23-1 inh,TIM10 conf
CCN1C(=O)C(=Cc2cccc(OC)c2Oc2ccc([N+](=O)[O-])cc2[N+](=O)[O-])SC1=S,0,0,43.7,0,0,0
Cc1nc2c(-c3ccc(F)cc3)cnn2c(N)c1-c1ccc(F)cc1,0,0,0,0,0,-
O=C(NCC(c1cccs1)N1CCOCC1)c1cccc([N+](=O)[O-])c1 (centres undefined),0,0,0,0,0,-
CC(C)CC1NC(=O)c2cc(Cl)ccc2-n2c1nc1cc(F)ccc1c2=O (centres undefined),0,0,0,-,0,-
COc1ccc(N2CCN(CC(O)COc3ccccc3[N+](=O)[O-])CC2)cc1 (centres undefined),0,0,0,0,0,-
CC(C)(C)c1ccc(C(=O)NC(=S)NCc2cccnc2)cc1,0,0,41,0,0,30
CC(C)n1cnc2cc(NC(=O)c3ccco3)ccc21,0,0,0,0,0,-
CC(C)N(Cc1nc(-c2ccccc2)no1)C(=O)C(Cl)(Cl)Cl,0,0,41,0,0,0
Cc1cc(NC(=O)c2cccc(Oc3ccccc3)c2)n[nH]1,0,0,61,0,0,66
CN1CCC(N(C)C(=O)c2ccc(Cl)c(S(=O)(=O)N3CCCCC3)c2)CC1,0,0,0,-,0,-
Cc1c(-c2ccc(Cl)cc2)oc(=O)c2c(N)n(-c3ccccc3)nc12,0,0,0,0,0,-
Cc1cc(C(=O)N/N=C/c2ccc([N+](=O)[O-])o2)c(C)o1,0,0,41.1,0,0,0
COc1ccc(C(=O)NCC(=O)OCC(=O)c2c(C)[nH]c3ccccc23)cc1OC,0,0,0,-,0,-
CCc1ccc(C(=O)Cn2ncc(Cl)c(Cl)c2=O)cc1,0,0,0,0,0,-
O=C(Nc1ccc(Cl)cc1)N(Cc1nc2ccccc2c(=O)[nH]1)Cc1cccs1,0,0,0,0,0,-
O=C(N/N=C/c1ccc([N+](=O)[O-])o1)c1sc2ccccc2c1Cl,0,0,69.4,-,0,64.7
COC(=O)C1=C(C)N(c2ccc(Cl)cc2)/C(=C/c2cccs2)C1=O,0,0,47,0,0,0
O=C(NCc1cccnc1)/C(=C\c1ccc(-c2cccc(Cl)c2)o1)S(=O)(=O)c1ccccc1,-,-,-,0,-,-
COc1ccc(NC(=S)N(Cc2ccc(N(C)C)cc2)Cc2ccco2)cc1,0,0,0,0,0,-
Cc1ccccc1C1=N/C(=C/c2cccs2)C(=O)O1,0,0,51,0,0,0
CSc1ccc(C(=S)N2CCCC2)cc1,0,0,59,0,0,0
CCOc1cc(/C=C2/C(=O)ON=C2C)ccc1OCc1ccc(F)cc1,0,0,42.6,0,0,0
Cn1c(N)c(C(=O)CSc2n[nH]c(N)n2)c(=O)n(C)c1=O,0,0,0,-,0,-
COc1cccc2cc(-c3nc4ccccc4o3)c(=O)oc12,0,0,60.4,0,0,67.4
c1ccc(C(c2nnnn2C2CCCC2)N2CCN(c3nc4ccccc4s3)CC2)cc1 (centres undefined),0,0,46.9,0,0,0
SMILES,tim10-1 inh,NALP3 yeast inh,TIM10 inh,NALP1 yeast inh,tim23-1 inh,TIM10 conf
CCOC(=O)C1CCCN(C(=O)c2ccc(CS(=O)(=O)c3ccc(C)cc3)o2)C1 (centres undefined),0,0,0,0,0,-
CCOC(=O)Cc1csc(NC(=O)c2ccc(C)cc2)n1,0,0,0,0,0,-
O=C(Nc1ccc(Cl)cc1)N1CCC(c2nc(-c3ccc(F)cc3)no2)CC1,0,0,48.4,0,0,0
CC(C)NC(=S)N(C)C1(c2ccccc2Cl)CCCCC1=O (centres undefined),0,0,0,-,0,-
COc1ccc(C(=O)COC(=O)C2CCCN2C(=O)C23CC4CC(CC(C4)C2)C3)cc1 (centres undefined),0,0,44,0,0,33
COc1ccc(-c2cc3nc(-c4ccccc4)cc(N4CCCC(O)C4)n3n2)cc1 (centres undefined),0,0,42,0,0,34
CCN1C(=O)[C@H]2[C@@H](c3ccc(OC)cc3)N3C(=O)CN(CCOC)C(=O)[C@@]3(C)[C@H]2C1=O,0,0,0,0,0,-
Cc1cc(C)n(-c2c(C)[nH]c3ccccc23)n1,0,0,0,0,0,-
CN(c1ccccc1)c1nc(N)c([N+](=O)[O-])c(N2CCCCCC2)n1,0,0,45,0,0,0
CN(Cc1ccccc1)C(=O)CCS(=O)(=O)c1ccc2c(c1)n(C)c(=O)c(=O)n2C,0,0,40,0,0,0
C=CCNC(=S)N/N=C/c1cccc([N+](=O)[O-])c1,0,0,47,0,0,40
COc1ccc([C@H]2CC(=O)C=C(/C=C/Cc3ccccc3)C2)cc1,0,0,47,-,0,47
CCc1ccc(N2C(=O)C(Cl)=C(Nc3ccc(C(=O)N4CCCC4)cc3)C2=O)cc1,0,0,50.4,-,0,41.7
COc1ccc(C2=NN(C(N)=S)C(c3ccccc3)C2)cc1 (centres undefined),0,0,41,0,0,0
O=C(Nc1ccc(F)cc1)C1CCN(S(=O)(=O)c2ccc3[nH]c(=O)oc3c2)CC1,0,0,74.1,0,0,0
COc1ccccc1NS(=O)(=O)c1ccc(O)c(C(=O)OCC(=O)N2c3ccccc3CC2C)c1 (centres undefined),0,0,0,0,0,-
COc1cc(CC(=O)NCCc2ccc(S(N)(=O)=O)cc2)cc(OC)c1OC,0,0,0,0,0,-
COc1ccc(C(=O)c2ccc(OC)c3cccc(O)c23)cc1OC,0,0,43.8,0,0,0
O=C(CN1CCN(S(=O)(=O)c2ccccc2)CC1)Nc1cccc(C(F)(F)F)c1,0,0,41,0,0,0
CC(OC(=O)CCN1C(=O)C2CC=CCC2C1=O)C(=O)c1ccc(F)cc1 (centres undefined),0,0,0,-,0,-
CCOC(=O)c1cnc(-n2nc(C)cc2C)nc1NCc1ccccc1,0,0,43,0,0,39
O=C(N/N=C/c1ccc2cccc(OCc3ccccc3)c2n1)c1ccc(Cl)cc1,0,0,0,0,0,-
COc1ccc(C2SCCN2S(=O)(=O)c2ccc(NC(C)=O)cc2)cc1 (centres undefined),0,0,0,0,0,-
COc1cc(OC)cc(C(=O)N[C@H](C(=O)OCC(=O)Nc2ccc3c(c2)OCO3)C(C)C)c1,0,0,0,-,0,-
O=C(NC1CCCCC1)C(c1ccccn1)N(C(=O)c1csnn1)C1CCCCC1 (centres undefined),0,0,0,0,0,-
SMILES,tim10-1 inh,NALP3 yeast inh,TIM10 inh,NALP1 yeast inh,tim23-1 inh,TIM10 conf
CCOC(=O)CSc1nc2ccc(N)cc2s1,0,0,0,0,0,-
CCOC(=O)c1ccc2c(c1)nc(SCc1cn3ccsc3n1)n2CC,0,0,44,0,0,34
O=C(NCc1ccncc1)/C(=C/c1cccc([N+](=O)[O-])c1)NC(=O)c1ccccc1,0,0,0,0,0,-
O=[N+]([O-])c1ccccc1NCCNc1ncc(C(F)(F)F)cc1Cl,0,0,0,0,0,-
O=C(Nc1cnn(Cc2ccc(Cl)c(Cl)c2)c1)C12CC3CC(CC(C3)C1)C2,0,0,56,0,0,43
Cc1ccc(S(=O)(=O)/N=C(/NC(=S)Nc2ccccc2)c2ccccc2)cc1,0,0,46,0,0,0
O=C(CSc1ccc(-c2ccccc2)nn1)c1cccs1,0,0,41,0,0,0
O=C(NC(=S)N1CCc2ccccc21)c1ccccc1Br,0,0,41,0,0,31

# Compound activity as filed in PubChem.
